Most compounds without a hit are left out; they make up all but 11% or so of the library.
JMJD2A Tudor inh – qHTS Assay for Inhibitors of JMJD2A-Tudor Domain. Lysine-specific demethylase 4A (Homo sapiens), O75164. AlphaScreen JMJD2A-Tudor / H3K4me3 peptide binding. Potency, µM (titrated, usually from 114 µM), actives largely listed as inhibitors. actives 4.4% (n = 390,000); further: nearly all actives have a fitted effect of over 50% in size
BAZ2B block – qHTS Assay for Inhibitors of BAZ2B | actives 4.4% (n = 360,000) | Potency, µM (doses to about 114 µM), hits mostly inhibitors | Bromodomain adjacent to zinc finger domain protein 2B (Homo sapiens), Q9UIF8 | AID 504333, 2011 | AlphaScreen BAZ2B-H3K14Ac peptide displacement; further: nearly all actives have a fitted effect of over 60% in size
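Protein-peptide AlphaScreen: BAZ2B 50 nM, b-H3K14Ac 50 nM, 1x PBS pH 7.4 + 0.01% Tween-20. Preincubation 30 min RT; cpd 30 min RT (top 110 uM); beads 20 min RT, light-protected.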
L3MBTL1 inh – qHTS Assay for the Inhibitors of L3MBTL1 | AlphaScreen L3MBTL1–H3K9me1 peptide binding | Potency, µM (titrated, usually from 57.1 µM), hits mostly inhibitors | actives 0.66% (n = 230,000); further: nearly all actives have a fitted effect of over 60% in size
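L3MBTL1 50 nM + b-AHA-H3(1-15)K9me1 75 nM, 30 min RT; compound added, 30 min RT; streptavidin donor/Ni-chelate acceptor beads 10 ug/mL each final, 30 min RT dark; AlphaScreen read.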
PI5P4Ka inh – qHTS for Inhibitors of phosphatidylinositol 5-phosphate 4-kinase (PI5P4K); PI5P4Kalpha enzyme, ADP-Glo luminescence, 60 min; active compounds read low; max response, %; actives 1.2% (n = 330,000); active means max response of -50% or lower; inconclusive means between -30% and -50%; inactive means -30% or higher; further: value at the top dose of about 77 µM
Target sequence (P48426 whole entry, looked up): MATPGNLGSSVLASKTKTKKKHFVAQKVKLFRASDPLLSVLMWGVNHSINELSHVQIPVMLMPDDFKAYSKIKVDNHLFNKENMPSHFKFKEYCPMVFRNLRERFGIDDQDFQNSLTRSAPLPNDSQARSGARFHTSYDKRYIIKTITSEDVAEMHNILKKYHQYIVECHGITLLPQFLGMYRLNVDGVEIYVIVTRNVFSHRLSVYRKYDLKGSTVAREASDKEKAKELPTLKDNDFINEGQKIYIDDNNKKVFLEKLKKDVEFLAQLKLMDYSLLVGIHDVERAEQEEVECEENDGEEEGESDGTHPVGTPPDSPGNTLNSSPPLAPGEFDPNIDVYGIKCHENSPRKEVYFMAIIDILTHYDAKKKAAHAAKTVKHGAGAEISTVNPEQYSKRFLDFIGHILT
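Human PI5P4Kalpha with substrate in 0.038 M HEPES pH 7.4, 0.28 mM EGTA, 0.1% CHAPS, 5% DMSO; reaction started with 5 microM ATP (final), 60 min at room temperature. ADP formed read by ADP-Glo luminescence.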
HP1b binding inh – HTS for Inhibitors of HP1-beta Chromodomain Interactions with Methylated Histone Tails; Potency, µM (titrated, usually from 114 µM), usual class: inhibitors; AID 540317, 2011; actives 0.56% (n = 390,000); AlphaScreen HP1-beta / biotin-H3K9me3 peptide binding; further: nearly all actives have a fitted effect of over 70% in size
Target sequence (P83916 whole entry, looked up): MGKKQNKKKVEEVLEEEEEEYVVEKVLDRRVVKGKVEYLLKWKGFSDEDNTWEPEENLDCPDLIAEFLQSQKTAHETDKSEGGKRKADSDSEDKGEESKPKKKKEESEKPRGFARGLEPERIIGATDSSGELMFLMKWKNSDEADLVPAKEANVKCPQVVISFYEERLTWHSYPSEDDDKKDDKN
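HP1-beta protein (50 nM final) preincubated 30 min at room temperature with biotinylated H3(1-18)K9me3 peptide (50 nM) in PBS pH 7.4, 0.01% Tween-20, then compound added for 30 min. AlphaScreen streptavidin donor/nickel chelate acceptor beads (10 ug/mL final), 30 min dark, luminescence read.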
G9a block – qHTS Assay for Inhibitors of Histone Lysine Methyltransferase G9a; AID 504332, 2011; actives 8.8% (n = 350,000); Potency, µM (titrated, usually from 102 µM), actives largely listed as inhibitors; G9a H3K9 monomethylation, AlphaScreen, 2 h; further: nearly all actives have a fitted effect of over 75% in size
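Chemiluminescent proximity detection of H3K9 monomethylation, read after 10 min bead incubation in the dark. Reaction: 20 nM G9a, 500 nM biotin-H3K9 peptide, 20 uM SAM cofactor, 2 h, room temperature, following 15 min enzyme-compound preincubation.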
Of the large screens only hits and unclear results are named; the others gave an inactive call. Unless noted, the call rests on the fitted dose curve; in most records, active means well fitted inhibition curve with a large enough effect; inconclusive means small, poorly fitted or top-dose-only effect; inactive means no such curve, though single readings can be large or run the other way.

CCOC(=O)N1CCN(S(=O)(=O)c2ccc(C(=O)NNc3nc4c(C)cccc4s3)cc2)CC1	JMJD2A Tudor inh inconclusive, BAZ2B block inconclusive, G9a block 35µM
CCc1ccc(OCC(O)CN2CCN(c3ccc(OC)cc3)CC2)cc1 (stereo not given)	JMJD2A Tudor inh 35µM, BAZ2B block 71µM, G9a block 10µM (no result: L3MBTL1 inh)
Cc1ccccc1C(=O)Nc1cccc(C(=O)OCc2cc(=O)n3c4c(sc3n2)CCCC4)c1	none (no result: L3MBTL1 inh, PI5P4Ka inh)
Cc1c(C(=O)N2CCC(C)CC2)c(S(=O)(=O)Nc2ccc(OC(F)(F)F)cc2)c(C)n1C	none (no result: L3MBTL1 inh, PI5P4Ka inh)
S=C(Nc1cc(Cl)ccc1Cl)Nn1cnnc1	G9a block 7.94µM (no result: L3MBTL1 inh)
CCCCNC(=O)c1onc(CSc2ccc(F)cc2)c1C(=O)O	BAZ2B block inconclusive, PI5P4Ka inh inconclusive
CCOc1ccc(CCNC(=O)c2ccc(Cn3c(=O)c4cccn4c4cccnc43)cc2)cc1	BAZ2B block inconclusive (no result: L3MBTL1 inh, PI5P4Ka inh)
CCOc1ccc(OCC(=O)Nc2nccs2)cc1	BAZ2B block inconclusive, PI5P4Ka inh inconclusive, G9a block 35µM
O=C(NCCc1ccc(F)cc1)Nc1ccc([N+](=O)[O-])cc1	G9a block inconclusive (no result: L3MBTL1 inh)
CCOc1ccccc1CNC(=O)CCCc1cn(C)c2ccccc12	JMJD2A Tudor inh inconclusive, BAZ2B block inconclusive, G9a block 50µM
COc1ccccc1N1CCN(C(=O)CCCNC(=O)Cn2cnc3sc(C)c(C)c3c2=O)CC1	none (no result: L3MBTL1 inh)
Cc1ccccc1-n1c(-c2cccnc2)n[nH]c1=S	JMJD2A Tudor inh 11.2µM, G9a block 5.01µM (no result: L3MBTL1 inh, PI5P4Ka inh)
CC(=O)Nc1ccc(S(=O)(=O)Nc2cc(Cl)ccc2N2CCOCC2)cc1	none (no result: BAZ2B block, G9a block)
CCN(CC)S(=O)(=O)c1ccc2c(c1)nc(CN(C)C(=O)Nc1cccc(Cl)c1)n2C	none (no result: L3MBTL1 inh, PI5P4Ka inh)
COC(=O)c1ccccc1OCCCCN1CC(C)OC(C)C1 (stereo not given)	JMJD2A Tudor inh 1.8µM, BAZ2B block 35µM, HP1b binding inh inconclusive, G9a block 3.5µM
C(#Cc1ccccc1)C[N+]1(CC#Cc2ccccc2)CCCC1	none
COc1ccc(CCNC(=O)c2nn(C)c3c2CS(=O)(=O)c2ccccc2-3)c(OC)c1	BAZ2B block 50µM (no result: L3MBTL1 inh)
O=C(Nc1ccccc1Cl)c1cc2c(-c3ccccc3)nn(-c3ccccc3)c2s1	none (no result: L3MBTL1 inh, PI5P4Ka inh)
COc1ccc2cc(-c3[nH]ncc3CN3CCCN(c4ccccc4)CC3)ccc2c1	JMJD2A Tudor inh 35.5µM, BAZ2B block 31.6µM, HP1b binding inh 20µM (no result: G9a block)
C=CCn1c(-c2cccc(OC)c2)n[nH]c1=S	JMJD2A Tudor inh 11.2µM, G9a block 7.08µM
COc1cccc2cc(-c3ccnc(=S)[nH]3)oc12	none (no result: JMJD2A Tudor inh, PI5P4Ka inh, HP1b binding inh)
C[C@H](C(=O)OCO/N=[N+](\[O-])N1CCCC1)c1cccc2ccccc12	none (no result: BAZ2B block, L3MBTL1 inh, PI5P4Ka inh, G9a block)
CN(C)/N=C/c1c(O)ccc2ccccc12	JMJD2A Tudor inh 56µM, BAZ2B block 45µM, HP1b binding inh inconclusive, G9a block 10µM (no result: L3MBTL1 inh)
COc1ccc(C2C(C(=O)c3ccc(C)o3)=C(O)C(=O)N2Cc2cccnc2)cc1OC (stereo not given)	JMJD2A Tudor inh 20µM, G9a block 50µM (no result: L3MBTL1 inh)
O=C(CSc1ccccc1C(=O)O)NCc1ccco1	BAZ2B block inconclusive
Cc1cc(NC(=O)C2CCN(S(=O)(=O)c3ccc(Br)s3)CC2)ccc1Br	none (no result: L3MBTL1 inh, PI5P4Ka inh)
CC(=O)C1=C(O)C(=O)N(c2ccccn2)C1c1ccc(Cl)cc1 (stereo not given)	none
COc1ccccc1CN(C)C(=O)C(NC(=O)Cc1cccc2ccccc12)C(C)C (stereo not given)	G9a block 7.94µM (no result: L3MBTL1 inh)
Cc1cc(-c2n[nH]c(=S)n2-c2ccc(F)cc2)nn1C	JMJD2A Tudor inh 25µM, G9a block inconclusive
COc1ccccc1NCC(O)COc1ccc(C(C)(C)C)cc1 (stereo not given)	JMJD2A Tudor inh 2.8µM, BAZ2B block 22µM, HP1b binding inh 20µM, G9a block 7.9µM
CCOC(=O)c1ccc(S(=O)(=O)N2CCN(c3nc(-c4ccccc4)nc4ccccc34)CC2)cc1	none (no result: BAZ2B block, L3MBTL1 inh, PI5P4Ka inh, G9a block)
CN(C)C(=O)c1cccc(-c2cc(NC=O)c3ncc(-c4ccc(F)cc4)n3c2)c1	none (no result: JMJD2A Tudor inh, BAZ2B block, L3MBTL1 inh, HP1b binding inh, G9a block)
N#Cc1c(N)nc2c3c(sc(=N)c2c1N)NC(=O)CC3c1ccccc1 (stereo not given)	PI5P4Ka inh -87
COc1ccc(-c2ccc(C(c3c(C)[nH][nH]c3=O)c3c(C)[nH][nH]c3=O)o2)c([N+](=O)[O-])c1	JMJD2A Tudor inh inconclusive, BAZ2B block 39.8µM, G9a block 3.98µM

Bioassay records (PubChem BioAssay)
